Data from PubChem BioAssay (EPA / NIEHS).
Several values for one entry are separate records, joined by “and”; a condition that tells them apart may be missing. Equal values may be shown once. Records with an inconclusive call do not appear. More than one record can exist for a structure, and the calls need not agree. Activity calls are given as the source filed them. The calls were made as follows, unless noted: active = hit-call score of the fitted dose curve at least 0.9, where 1 is the maximum; inconclusive = response in the unintended direction; inactive = score below 0.9.

Legend:
[1] = target: Cellular tumor antigen p53 (Homo sapiens) (UniProt P04637); assay: TOX21_p53_BLA_p2_ratio: Tox21 HCT-116 p53 Agonism Beta-lactamase Assay, Ratio, Phase 2 (AID 2283592)
Procedure, shortened: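 In this cell-based reporter format, HCT116 cells were dosed with chemicals delivered from DMSO by 217-fold dilution and incubated 16 h at 37C. Emission at 460 and 530 nm after 2 h CCF4-AM loading provided the ratio, fitted upward versus DMSO.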

[2] = TOX21_p53_BLA_p3_viability: Viability Assessment in the Tox21 HCT-116 p53 Agonism Beta-lactamase Assay, Phase 3 (AID 2283593);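 also: cells exposed to compound for 16 h before reading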
Procedure, shortened: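 Cellular ATP was quantified by CellTiter-Glo luminescence, read after 30 min at room temperature. Beforehand, HCT116 cells (4000/well) received compound 5 h post-seeding, 217-fold diluted from DMSO, then incubated 16 h at 37C.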

[3] = target: Cellular tumor antigen p53 (Homo sapiens) (UniProt P04637); assay: TOX21_p53_BLA_p3_ratio: Tox21 HCT-116 p53 Agonism Beta-lactamase Assay, Ratio, Phase 3 (AID 2283596)
Procedure, shortened: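 HCT116 p53-bla cells (4000/well) given compound in DMSO (217-fold dilution) after 5 h, incubated 16 h at 37C. CCF4-AM substrate 2 h at room temperature; 460/530 nm emission ratio, gain fitted against DMSO.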

[4] = TOX21_p53_BLA_p4_viability: Viability Assessment in the Tox21 HCT-116 p53 Agonism Beta-lactamase Assay, Phase 4 (AID 2283597);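 also: hits lower the luminescence signal meaning cytotoxicity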
Procedure, shortened: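 We seeded HCT116 p53 reporter cells at 4000/well and waited 5 h. We then added compounds in DMSO at a 217-fold dilution and incubated for 16 h. Viability was read as CellTiter-Glo luminescence after 30 min at RT.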

[5] = TOX21_p53_BLA_p5_viability: Viability Assessment in the Tox21 HCT-116 p53 Agonism Beta-lactamase Assay, Phase 5 (AID 2283600)
Procedure, shortened: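 Compounds, pinned from DMSO at 217-fold dilution, were left on the cells for 16 h. The viability endpoint was ATP content measured by CellTiter-Glo luminescence, where falling signal reflects cytotoxicity.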

[6] = target: Cellular tumor antigen p53 (Homo sapiens) (UniProt P04637); assay: TOX21_p53_BLA_p4_ratio: Tox21 HCT-116 p53 Agonism Beta-lactamase Assay, Ratio, Phase 4 (AID 2283601)
Procedure, shortened: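 Signal is the blue/green (460nm/530nm) ratio of cleaved versus uncleaved CCF4-AM substrate, read after 2 h substrate loading. Cells were HCT116 carrying the p53-responsive beta-lactamase reporter, dosed 16 h at 37C, 5% CO2; CellTiter-Glo measured in parallel.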

[7] = CEETOX_H295R_MTT_cell_viability: Viability Assessment in the CeeTox HT-H295R MTT Assay (AID 2283718; active = hit-call score of the fitted dose curve at least 0.9, where 1 is the maximum; inactive = score below 0.9;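 as to AC50: curve fitted both ways so AC50 may mark viability loss or gain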)
Procedure, shortened: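 MTT reduction (0.5 mg/ml, 4 h at 37 C; absorbance at 570 and 650 nm) gave viability as background-corrected percent change versus controls. H295R cells had 48 h forskolin (10 uM) prestimulation, then 48 h chemical exposure at 0.1% DMSO.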

[8] = ACEA_AR_agonist_AUC_viability: ACEA Biosciences xCELLigence Real-Time Cell Analysis on Androgen Receptor Agonism for Viability (AID 2283775)
Procedure, shortened: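 Read-out is area under the impedance curve at 80 h post-dose in 22Rv1 cells, with DMSO as baseline and signal loss taken as reduced viability. Compounds ran in duplicate from 100 uM final.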

[9] = ACEA_AR_antagonist_AUC_viability: ACEA Biosciences xCELLigence Real-Time Cell Analysis on Androgen Receptor Antagonism for Viability (AID 2283776);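 also: 22Rv1 human prostate cancer cells growing on impedance electrode plates; area under impedance growth curve at 80 h after dosing as viability; hits lower the growth signal relative to DMSO meaning cytotoxicity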
Procedure, shortened: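 Real-time electrical impedance tracks 22Rv1 proliferation after continuous compound exposure (top 100 uM final, 1:4 steps, 8 concentrations). The 80 h area-under-curve serves as the cytotoxicity readout relative to DMSO.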

Measured: AC50

Chain of Cellular tumor antigen p53 (Homo sapiens) (P04637 whole entry, looked up): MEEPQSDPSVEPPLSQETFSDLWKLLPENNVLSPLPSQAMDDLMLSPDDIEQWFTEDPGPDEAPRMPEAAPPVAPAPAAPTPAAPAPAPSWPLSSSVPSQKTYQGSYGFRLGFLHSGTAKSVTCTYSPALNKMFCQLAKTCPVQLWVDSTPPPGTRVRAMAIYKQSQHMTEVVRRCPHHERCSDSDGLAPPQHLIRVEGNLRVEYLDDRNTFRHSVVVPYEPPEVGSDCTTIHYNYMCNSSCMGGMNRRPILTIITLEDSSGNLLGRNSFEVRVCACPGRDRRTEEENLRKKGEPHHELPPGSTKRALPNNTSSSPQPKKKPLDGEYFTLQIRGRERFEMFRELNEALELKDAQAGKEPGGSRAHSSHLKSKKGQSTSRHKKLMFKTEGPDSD

CCc1ccc(C(c2ccc(CC)cc2)C(Cl)Cl)cc1
not listed: [7] | [8] | [9]
inactive: all other assays above

Nc1ccc([N+](=O)[O-])cc1O
not listed: [7] | [8] | [9]
inactive: all other assays above

COC(=O)C1CCC(C(=O)OC)CC1 (stereo unspecified)
inactive: all assays above

C#C[C@]1(O)CC[C@H]2[C@@H]3CCc4cc(OC)ccc4[C@H]3CC[C@@]21C
active: [7] 44 µM
inactive: all other assays above

CNC(=S)NC
active: [4] 46.1 µM
not listed: [3] | [7]
inactive: all other assays above

CCCCCCOC(=O)c1ccccc1O
not listed: [6] | [7]
inactive: all other assays above

O=C(C=Cc1ccccc1)OCC=Cc1ccccc1
inactive: [1] | [2] | [3] | [5] | [6]

Oc1ccc(Nc2ccccc2)cc1
inactive: [1] | [2] | [3] | [6]

Nc1cc(Cl)c(N)c(Cl)c1
inactive: [1] | [2] | [4] | [6]

O=S(=O)(O)c1ccc2ccccc2c1
not listed: [3] | [7]
inactive: all other assays above

CCCCNc1ccccc1
inactive: [1] | [2] | [3] | [4] | [6]

CCCCCCCCCCCCCCCC[N+](C)(C)Cc1ccccc1
inactive: [1] | [3]
active: [1] 64.7 µM | [2] 33.5 µM and 9 µM | [4] 25.9 µM and 27.1 µM | [5] 57.9 µM and 23 µM | [6] 42.3 µM and 43.4 µM

CCCCCCOC(=O)c1ccccc1
not listed: [3] | [7] | [9]
inactive: all other assays above

CCCCCC=O
inactive: [1] | [3] | [4] | [5]

OC[C@@H](O)[C@@H](O)[C@H](O)[C@@H](O)CO
not listed: [4] | [7]
inactive: all other assays above

C1COCCN1
not listed: [7]
inactive: all other assays above

Nc1ccc(S(=O)(=O)Nc2nccs2)cc1
inactive: [1] | [2] | [3] | [5] | [6]
